Source: PubChem BioAssay (several laboratories)
Abs 340nm – compound absorbs light at 340 nm; fold change at 10 µM; 65,000 tested, under 10 active; compound absorbance at 340 nm, fold over control;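 active = at 10 µM dose, initial 340 nm absorbance at least 2 fold that of control wells; inactive = change under 2 fold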;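 note: initial absorbance extrapolated from kinetic A340 decline of NADH oxidation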
Htt clearance – mutant huntingtin protein clearance. inhibition, % at 1.5 µM. actives 0.42% (n = 47,000). HeLa Exon1htt(103Q)mCFP, aggregate imaging; zero = plate's median compound well. AID 853;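 active = inhibition of aggregate fluorescence above about 70%, also judged a hit by eye on the cell image, limit read from the data, passing the limit was not always enough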;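 note: cells exposed to compound for three days before fixation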
M1 antag – M1 muscarinic receptor (rat) antagonism; CHO-M1 cells, Fluo-4 calcium, ACh EC80 antagonist mode; active compounds read low; B-score at 10 µM; actives 3.4% (n = 64,000); AID 628;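 active = calcium fluorescence response, raw or row-and-column corrected B-score, differing from the plate sample mean either way at a set confidence level, mostly lower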
Target sequence (P08482 whole entry, looked up): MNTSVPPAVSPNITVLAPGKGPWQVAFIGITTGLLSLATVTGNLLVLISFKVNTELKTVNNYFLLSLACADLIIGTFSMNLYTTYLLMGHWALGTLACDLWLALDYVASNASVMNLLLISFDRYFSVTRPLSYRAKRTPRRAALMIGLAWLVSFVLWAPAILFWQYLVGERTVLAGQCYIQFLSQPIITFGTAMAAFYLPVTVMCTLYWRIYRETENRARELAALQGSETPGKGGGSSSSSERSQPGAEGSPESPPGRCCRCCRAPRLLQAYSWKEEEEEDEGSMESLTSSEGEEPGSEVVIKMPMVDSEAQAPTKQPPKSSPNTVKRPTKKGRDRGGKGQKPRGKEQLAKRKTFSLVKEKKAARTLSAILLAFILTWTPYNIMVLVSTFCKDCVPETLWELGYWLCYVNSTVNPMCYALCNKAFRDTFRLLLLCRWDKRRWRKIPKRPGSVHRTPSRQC
M1 agonist – agonists of M1 muscarinic receptor | CHO-M1 cells, Fluo-4 calcium fluorescence, agonist mode; active compounds read high | B-score at 10 µM | actives 3% (n = 64,000) | AID 626;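 active = fluorescence rise, raw or as B-score row- and column-corrected plate score, outside the 99.7% band of its plate's samples, either direction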
NADH enzymes – blocks coupling enzymes of NAD/NADH assays; actives 0.02% (n = 65,000); coupled PK/LDH NADH assays, four targets; IC50, µM (doses to about 10 µM), inactives show top-dose inhibition; AID 774;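 active = single-dose screening hits from any of four coupled enzyme assays that gave an IC50 when retested across doses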;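 note: the DPM-DC format reads NADH fluorescence rather than 340 nm absorbance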
Fluor 339 460 – intrinsic fluorescence of library compounds, ex339/em460 – biochemical, MLSMR library, data from DPM-DC assay, artefact control, profiling panel | compound autofluorescence, ex339/em460 nm, NADH buffer; active compounds read high; 1 = no-compound wells, NADH background | fluorescence fold increase at 10 µM | actives 5.5% (n = 65,000);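 active = at 10 µM, mean starting fluorescence two-fold or more over control wells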;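 note: signal is the first read of a kinetic run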
* marks the source's active call; other numbers are inactive results; · = not tested or not shown. This is a sample that favours compounds with a hit; in the whole collection about 9.3% have one here.

SMILES	Abs 340nm	Htt clearance	M1 antag	M1 agonist	NADH enzymes	Fluor 339 460
CCOC(=O)c1oc2c(CN3CCN(C)CC3)c(O)ccc2c(=O)c1-c1ccccc1OC	1.01	15.2	0.805*	0.868	1.0%	0.97
CN(C(=O)c1ccc(C#N)cc1)c1nnc(-c2ccccn2)s1	·	80.0*	·	·	·	·
Cc1ccc(C)c(N2CCN(C(=O)c3ccc(NS(=O)(=O)c4c(C)noc4C)cc3)CC2)c1	1.02	·	2.24*	0.0905	2.0%	1.11
CCc1cc(C(=O)Cc2nc3ccccc3[nH]2)c(O)cc1O	1.18	-16.1	0.676	-0.732	16.0%	2.29*
COC(=O)c1cc(-c2ccccc2)sc1NC(=O)c1cc(C)on1	1.01	·	-1.35	1.12	4.0%	2.46*
CCOC(=O)N1CCC(NC(=O)c2cc3c(-c4ccc(Cl)cc4)nn(C)c3s2)CC1	1.14	33.9	0.752	-1.1	8.0%	2.14*
COC(=O)c1ccccc1NC(=O)C1CCCN(S(=O)(=O)c2ccccc2)C1 (configuration not stated)	1.04	3.6	-0.0919	0.993	6.0%	1.05
COC(=O)CN1C2(C#N)CCCCC2CC2CCCCC21C#N (configuration not stated)	1	9.2	-0.961	-1.02	4.0%	1.06
CC1CCCN(C(=O)C2CCN(S(=O)(=O)c3cccc4cccnc34)CC2)C1 (configuration not stated)	1.05	-34.6	-0.0685	-0.325	1.0%	1.05
CCOC(=O)c1cccc(NC(=O)CSc2nnnn2CC)c1	1.01	-12.5	0.0283	-0.982	7.0%	0.87
C=CCn1c(N)c(C(=O)NCC2CCCO2)c2nc3ccccc3nc21 (configuration not stated)	1	17.5	-0.828	3.45	8.0%	3.81*
O=C(COC(=O)c1ccccc1NC(=O)c1ccco1)Nc1ccc2c(c1)OCO2	1	·	0.31	-1.61	3.0%	1.45
O=C1NC(c2ccccc2Cl)Nc2ccccc21 (configuration not stated)	1.03	-3.3	0.446	0.288	5.0%	4.97*
COC(=O)c1ccccc1NC(=O)CN1C(=O)c2ccccc2S1(=O)=O	1.06	-20.4	0.8	-0.023	5.0%	1.13
Cc1onc(-c2ccccc2Cl)c1C(=O)Nc1cccc(-c2cn3cccnc3n2)c1	1.03	9.0	-1.21	0.412	3.0%	3.55*
O=S1(=O)NC2CCCCCN2c2ccc(F)cc21 (configuration not stated)	1.05	·	-0.223	0.603	11.0%	3.64*
CCOC(=O)C1=C(C)N(C)C(C)=C(C(=O)OCC)C1c1ccncc1	1.07	-10.1	-0.0896	1.23	3.0%	1.12
COc1ccc2oc(-c3ccc(C)c(NC(=O)c4ccc(N5CCOCC5)c([N+](=O)[O-])c4)c3)nc2c1	·	-47.7	·	·	·	·
CCOC(=O)C1=C(C)N=c2s/c(=C/c3ccco3)c(=O)n2C1c1cccc(OC)c1 (configuration not stated)	1.06	-34.0	0.034	0.666	1.0%	1.11
C=CCn1c(-c2cccc(OC)c2)nc2nc3ccccc3nc21	·	41.4	·	·	·	·
Clc1ccc(Oc2nc(Oc3ccc(Cl)cc3)nc(N3CCOCC3)n2)cc1	1.02	-1.3	·	·	2.0%	1.11
CCC1Oc2ccc(C)cc2N(CC(=O)NCCN2C(C)CCCC2C)C1=O (configuration not stated)	1.01	·	-1.82	0.316	8.0%	0.94
N#Cc1nc(-c2ccccc2F)oc1NCCN1CCOCC1	1.09	-8.8	1.18	-0.71	13.0%	2.12*
CN(c1ccccc1C(=O)NCC1CCCO1)S(C)(=O)=O (configuration not stated)	1	-57.6	-1.81	1.64	5.0%	1.21
CCCCN(C)CCn1c(=S)[nH]c2ccc(N3CCOCC3)cc2c1=O	1.09	·	-0.778	0.485	11.0%	2.52*
SMILES	Abs 340nm	Htt clearance	M1 antag	M1 agonist	NADH enzymes	Fluor 339 460
O=c1c2cc(N3CCOCC3)ccc2[nH]c(=S)n1Cc1ccccn1	1.08	·	-0.717	-0.476	17.0%	3.54*
CN1CCN(CCCNC(=O)c2ccc3c(c2)N(Cc2ccccc2)CCS3)CC1	1.08	12.2	-0.474	0.54	8.0%	2.11*
CCOc1nc(OCC)nc(N2CCC(C)CC2)n1	0.99	·	0.299	-0.812	2.0%	0.98
CCOc1ccc2cc(C#N)c(SCC(=O)NC(C)CC)nc2c1 (configuration not stated)	1.02	52.9	-0.0672	-0.885	5.0%	3.22*
COc1ccc(N2CCN(C(=O)Cn3nnc(-c4ccc(OC)c(OC)c4)n3)CC2)cc1	1.02	-11.0	-0.0456	0.249	2.0%	1.11
O=C(Cn1nc(Cl)nc1Cl)c1cc2ccccc2oc1=O	0.97	23.5	-0.327	-0.714	12.0%	2.16*
COC(=O)c1ccc(CSc2nnc(-c3ccncc3)n2Cc2ccccc2)o1	0.99	·	-0.122	-0.263	5.0%	1.11
Cc1oc2c(CN(C)C)c(O)ccc2c(=O)c1-c1ccc2ccccc2n1	1.18	-9.0	0.474	0.508	1.0%	1.15
O=C(c1ccccc1)N1CCN(c2ncnc3sc4c(c23)CCC4)CC1	·	-4.7	·	·	·	·
COc1cc(NC(=O)c2ccc(-c3ccc(Br)cc3)o2)ccc1NC(=O)C(C)C	1.13	·	0.117	0.169	5.0%	3.79*
COc1ccccc1-c1c(C)oc2c(CN3CCN(C)CC3)c(O)ccc2c1=O	1.07	·	0.0195	0.179	10.0%	2.35*
O=C(O)CC(c1ccc(Cl)cc1)N1C(=O)CCC1=O (configuration not stated)	0.97	6.1	-0.348	0.636	6.0%	1.08
CC(=O)Nc1cc(NC(C)=O)cc(C(=O)NC(C)(C)C)c1	1.08	-29.6	0.377	1.03	2.0%	1.08
O=C(NC1CCCCC1)N(CCN1CCCC1)Cc1cc2cc3c(cc2[nH]c1=O)OCCO3	1.03	-4.5	2.53	-0.703	19.0%	3.59*
CC12CCC(=O)N1c1ccccc1C(=O)N2c1ccccc1 (configuration not stated)	1.03	·	2.28*	1.05	2.0%	1.13
O=c1oc2cc(Cl)ccc2n1CSc1nc2ccccc2s1	·	-9.4	·	·	·	·
O=c1cc(-c2ccco2)oc2ccc(Cl)cc12	1.05	·	0.326	0.777	2.0%	2.35*
Cc1cc(C)c2c(N)c(C(=O)NCc3ccco3)sc2n1	1.12	·	0.156	0.7	10.0%	2.14*
O=C(Nc1cccc2ncccc12)c1ccc(-c2ccc(Br)cc2)o1	·	-4.5	·	·	·	·
O=C1CCC([N+](=O)[O-])C(c2ccc(Cl)cc2)N1 (configuration not stated)	·	14.1	·	·	·	·
Cc1c(O)c(CN2CCCC(C)C2)cc2c3c(c(=O)oc12)CCC3 (configuration not stated)	1.01	·	0.403	-0.54	4.0%	2.47*
Cc1cccc(N2CCN(C(=O)Cc3cn(C)c4ccccc34)CC2)c1C	·	8.6	·	·	·	·
CN(C(=O)c1cccc(C#N)c1)c1nnc(-c2ccccn2)s1	1.03	10.9	0.197	0.00485	12.0%	2.11*
CCN(CC)CCCNc1oc(-c2cccc(Cl)c2)nc1C#N	1.01	-16.6	-0.484	-0.0966	5.0%	3.05*
O=C(Nc1ccc2nc(-c3cccs3)[nH]c2c1)c1cccs1	1.16	·	·	·	12.0%	2.35*
